# Assay outcomes: PubChem, several laboratories
# Shown are actives, neighbours in structure and some others; about 3.7% of the full set was active somewhere.
# BoNT A protease = inhibitors of Botulinum neurotoxin A light chain protease. inhibition, % at 10 µM. multiplex microsphere protease substrate cleavage, flow cytometry. hit rate 0.17% among 360,000; note: plate controls were buffer without enzyme for full effect and enzyme alone for no effect
# MazEF act = activators of E. coli MazEF toxin-antitoxin RNase; P0AE70; FAM/BHQ RNA-DNA oligo cleavage fluorescence, 5 h; activation, % at 20 µM; hit rate 0.32% among 350,000; AID 504720; in the data active = activation above about 50%
# Anthrax LF inh2 = inhibitors of Bacillus anthracis lethal factor protease; multiplex microsphere protease cleavage assay, LF; inhibition, % at 10 µM; hit rate 0.12% among 360,000; AID 588501; note: plate controls were buffer without enzyme for full effect and enzyme alone for no effect
# Target sequence (P15917 whole entry, looked up): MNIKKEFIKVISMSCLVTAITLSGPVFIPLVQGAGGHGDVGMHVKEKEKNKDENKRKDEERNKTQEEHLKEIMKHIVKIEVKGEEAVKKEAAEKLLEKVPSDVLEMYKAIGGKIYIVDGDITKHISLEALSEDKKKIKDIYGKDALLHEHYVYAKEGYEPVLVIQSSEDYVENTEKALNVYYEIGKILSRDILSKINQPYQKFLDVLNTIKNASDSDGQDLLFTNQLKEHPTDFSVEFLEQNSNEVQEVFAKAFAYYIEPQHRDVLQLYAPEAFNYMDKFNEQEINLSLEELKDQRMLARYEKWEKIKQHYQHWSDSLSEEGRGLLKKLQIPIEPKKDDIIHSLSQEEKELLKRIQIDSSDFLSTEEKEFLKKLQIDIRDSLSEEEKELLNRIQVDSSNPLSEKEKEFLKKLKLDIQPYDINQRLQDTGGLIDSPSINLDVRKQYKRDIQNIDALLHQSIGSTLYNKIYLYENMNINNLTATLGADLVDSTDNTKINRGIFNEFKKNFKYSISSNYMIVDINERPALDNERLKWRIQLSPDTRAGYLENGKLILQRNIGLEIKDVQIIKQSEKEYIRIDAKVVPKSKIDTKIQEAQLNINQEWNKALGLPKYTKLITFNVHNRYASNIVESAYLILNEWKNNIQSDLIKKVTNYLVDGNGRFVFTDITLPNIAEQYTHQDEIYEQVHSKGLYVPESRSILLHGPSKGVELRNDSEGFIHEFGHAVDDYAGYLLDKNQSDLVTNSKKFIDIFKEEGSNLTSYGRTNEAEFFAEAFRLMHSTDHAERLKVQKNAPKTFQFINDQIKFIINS
# BoNT-F LC inh = BoNT F light chain protease inhibition. Multiplex microsphere protease cleavage assay, flow cytometry. inhibition, % at 10 µM. hit rate 0.22% among 360,000; in the data active = inhibition above about 35%, passing the limit was not always enough; inconclusive = no clear call, values can overlap the other calls; note: plate controls were buffer without enzyme for full effect and enzyme alone for no effect
# Bead autofluor = flagged as autofluorescent in microsphere protease counterscreen. compound autofluorescence counterscreen, microsphere flow cytometry; hits give high values. fluorescence intensity (test concentration not listed). hit rate 3.1% among 360,000. AID 624483; in the data active = fluorescence intensity above about 16000; inconclusive = no clear call, values can overlap the other calls
# Starred values were filed as active, the others as inactive; i = inactive; u = inconclusive; x = not tested or not shown. Cut-off read from the data, not from the text of the source, unless noted: active = inhibition above about 30%; inconclusive = no clear call, values can overlap the other calls; inactive = below that.
SMILES,BoNT A protease,MazEF act,Anthrax LF inh2,BoNT-F LC inh,Bead autofluor
O=C(NCc1ccccc1)NC(=O)c1ccncc1,-2,-1,-3,-1,20362*
Cc1ccc2nc(-c3ccccc3)cc(C(=O)N3CCc4ccccc4C3)c2c1,u,-8,2,5,23070*
CCOC(=O)C1CCCN(C2CC(=O)N(c3cccc(C(F)(F)F)c3)C2=O)C1 (stereo unspecified),u,8,-3,-5,23785*
CC(=NCCCn1ccnc1)c1c(O)n(C)c(=O)n(C)c1=O,-1,7,-3,-3,19563*
CC(C)[C@@H]1CC2=C(C(=O)OC(C)(C)O2)[C@H](CCc2ccccc2)O1,0,x,-3,2,6003
Nc1ccn(C2C=CC(CO)O2)c(=O)n1 (stereo unspecified),0,x,2,0,5816
CN(CCc1ccccc1)C(C(=O)Nc1ccc2c(c1)OCCO2)C1CC1 (stereo unspecified),-1,x,4,2,4407
COc1ccc(CNC(=O)COc2ccc([N+](=O)[O-])cc2)cc1,2,-5,-9,5,19432*
COc1cc(C(=O)NC2=NCCS2)ccc1OCc1c(C)noc1C,u,4,0,-6,20499*
O=C1N=C(N2CCOCC2)SC1=C1CCCCC1,1,-2,-1,4,20921*
O=C(COC(=O)c1cnccn1)c1ccc2c(c1)CCCC2,2,3,-5,2,20610*
Cc1cc(S(=O)(=O)NCC(C)C)ccc1OCC(=O)NCc1ccccn1,-3,-4,-2,-4,21787*
CCN1C(=O)[C@H]2[C@@H](c3ccc(-c4ccccc4)cc3)N[C@@](CC(C)C)(C(=O)OC)[C@H]2C1=O,-1,-1,1,-2,3745
CCOc1ccc(NC(=S)Nc2cc(-c3ccccc3)[nH]n2)cc1,1,7,-4,-1,19137*
Cc1nonc1OCC(C)(COc1nonc1C)NC(=O)c1ccccc1,3,-6,1,7,21066*
CCN1C(=O)c2ccc(C(=O)O)cc2C1=O,-1,-4,-8,-29,3688
Cc1ccc(OCCC(=O)N(CCC(C)C)c2c(N)n(Cc3ccccc3)c(=O)[nH]c2=O)cc1,-3,-10,0,-14,6678
CCn1c(COc2ccc(Cl)c(C)c2)nnc1SCC(=O)N1CCCC1,u,-14,-1,-2,20792*
COc1ccc2c(CN3CCCCCCC3)cc(=O)oc2c1,0,x,-3,7,6649
CS(=O)(=O)N(Cc1ccccc1)c1ccccc1C(=O)N1CCN(c2ccccc2)CC1,-1,2,0,3,10606
Cn1c(SCc2c(Cl)cccc2Cl)nnc1-c1cccs1,u,0,-2,5,18672*
CCC1Cc2[nH][nH]c(=O)c2C(CC)O1 (stereo unspecified),0,x,3,6,6391
Nc1nonc1-n1nnc(C(=O)N/N=C/c2cc(Cl)ccc2O)c1CN1CCCCCC1,0,x,-3,-11,5339
CCOc1ccc(C(=O)N2CCCC2)cc1OC,-2,-2,-3,-2,21510*
Cc1cc(Cl)ccc1C(O)c1ncc(-c2cccc3ccccc23)[nH]1 (stereo unspecified),-1,x,-8,-8,3132
SMILES,BoNT A protease,MazEF act,Anthrax LF inh2,BoNT-F LC inh,Bead autofluor
COc1cccc(-c2cc(C(=O)Nc3cccc(O)c3)no2)c1,-3,7,-2,-5,24356*
Cc1nc2[nH]c(=S)[nH]c2c(=O)[nH]1,0,9,1,-2,3569
COC(=O)CSc1nc2ccc(C)cc2cc1C#N,0,901*,-4,0,4268
Cc1ccc(NCCC(=O)c2cccc([N+](=O)[O-])c2)cc1,0,-7,-3,2,10591
Cc1ccccc1C(=O)N/N=C/c1ccncc1,u,-7,-2,-1,19987*
CCN(CC)C(=O)CSc1nc2ccccc2c(=O)n1OC(C)C,-2,5,-6,-3,17014*
Cc1ccc(C(=O)NC2CCCCCCC2)c(Cl)c1,3,-1,-9,27,4031
Cc1cc(CC(C)C)n(-c2nc3ccccc3c(=O)n2OCC(N)=O)n1,0,0,-4,u,4378
COCCCNC(=S)NNC(=S)Nc1ccc(F)cc1F,u,3,-1,0,21111*
CCc1nc2c(OCc3cccc(Cl)c3)cccn2c1N(C)C(=O)c1ccncc1,-1,x,-2,-4,3137
C[C@@H]1CN([C@H](C)CO)C(=O)CCCn2nncc2CO[C@H]1CN(C)Cc1ccc2cccnc2c1,-1,4,-3,-3,3740
CCOC(=O)c1oc2ccccc2c1NC(=O)c1cccc(OC)c1,1,4,-1,-1,22777*
O=C(O)c1cccc(COc2ccccc2Cl)c1,4,-7,-3,2,22141*
COc1ccccc1NC(=O)N(CCN1CCCC1)Cc1cc2cc(C)ccc2[nH]c1=O,-3,1,0,-2,23245*
CCOC(=O)C1(COCc2ccccc2)CCCCC1=O (stereo unspecified),0,-6,-3,-2,2901
Cc1noc(C)c1CSCC(=O)OCc1nc2ccccc2c(=O)n1CC#N,7,4,1,6,21620*
c1ccc(Cn2c(CNc3nc4ccccc4n3CCN3CCCCC3)nc3ccccc32)cc1,0,2,-2,1,3736
COc1nc(=O)n(C2CCCO2)cc1C (stereo unspecified),0,-2,-1,-10,2907
COc1cc(CNc2ncn[nH]2)cc(Br)c1OC,u,3,-2,0,23846*
CCOC(=O)C1CCCN(C(=O)c2cc3c(C)nc4ccccc4c3o2)C1 (stereo unspecified),0,9,1,3,22194*
CCOc1ccc(S(=O)(=O)N2CCN(C(=O)c3ccccc3Cc3ccccc3)CC2)cc1,1,-22,-2,-4,u
CN(C)S(=O)(=O)c1cccc(C(=O)NCCNC(=O)c2cccc(S(=O)(=O)N(C)C)c2)c1,-4,9,8,u,4081
COc1cc(OC)c(OC)cc1CNC(C)C(O)c1ccccc1 (stereo unspecified),-3,3,-1,-3,17763*
O=C(O)CN=C(Nc1cc(Cl)cc(Cl)c1)NC(c1ccccc1)c1ccccc1,-1,x,-8,-3,5883
c1ccc(OCCn2cnc3ccccc32)cc1,u,4,-4,25,17262*
SMILES,BoNT A protease,MazEF act,Anthrax LF inh2,BoNT-F LC inh,Bead autofluor
O=C(CCn1nnc2ccccc2c1=O)NCC1CCC(C(=O)O)CC1 (stereo unspecified),-3,2,-3,-1,24413*
C/C(=C\c1ccccc1)C(=O)n1nnc2ccccc21,-6,-6,-7,-9,17498*
CC(=O)Nc1cccc(NC(=O)C2C3C=CC(C3)C2C(=O)O)c1 (stereo unspecified),0,-3,15,-21,3641
CC(C)OC(=O)CC(=O)CSc1nc2c(c(-c3cccs3)c1C#N)CCC2,30*,-8,10,7,2297
Cc1ccc(S(=O)(=O)CCC(=O)N2CCN(c3ccc(Cl)cc3)CC2)cc1,-2,-2,-2,-3,17240*
CC(C)CC(=O)Nc1nnn(C)n1,4,5,-7,7,18519*
